# A selection: hits, their analogues and other compounds. The true share with any hit is near 1.1%.
# MsrA inhibitor: bovine MsrA inhibition; purified bovine MsrA, absorbance read-out; inhibition, % at 15.5 µM; 360,000 compounds, 0.75% hits; AID 651718;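 further: 0% = vehicle wells with enzyme and 100% = reference inhibitor wells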
# MsrA act: activates bovine MsrA enzyme; AID 602163; 360,000 compounds, 0.3% hits; purified bovine MsrA, absorbance read-out; activation, % at 10.6 µM; in the data active means activation above about 7.5%;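 further: 0% = vehicle and 100% = reference activator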
# PKA-R2B activ: PKA-R2B complex activation; P22694+P31323; PKA-R2B holoenzyme dissociation, Cy5-IP20 fluorescence polarization; R2B truncated from residue 108, S112A mutant; 0% DMSO only, 100% 113 µM cGMP; activation, % at 11.4 µM; 340,000 compounds, 0.079% hits; AID 504700;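 active means activation above a cutoff set at the mean over all compounds plus 3 SD, cut at about 18% in these data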;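 further: higher means more holoenzyme dissociation and a rise in polarization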
# Target sequence (P31323 whole entry, looked up, other chains not shown, the tested form may be a part): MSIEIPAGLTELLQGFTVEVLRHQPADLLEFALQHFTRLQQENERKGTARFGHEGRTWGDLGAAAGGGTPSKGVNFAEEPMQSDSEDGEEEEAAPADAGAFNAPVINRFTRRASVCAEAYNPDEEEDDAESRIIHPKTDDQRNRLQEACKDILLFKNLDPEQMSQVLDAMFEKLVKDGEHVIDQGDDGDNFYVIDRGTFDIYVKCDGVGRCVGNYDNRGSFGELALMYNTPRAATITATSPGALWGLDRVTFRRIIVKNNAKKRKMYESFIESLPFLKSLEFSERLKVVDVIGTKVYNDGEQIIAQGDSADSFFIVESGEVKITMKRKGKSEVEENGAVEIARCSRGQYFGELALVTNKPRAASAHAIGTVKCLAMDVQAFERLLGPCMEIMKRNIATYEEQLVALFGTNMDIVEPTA
# PKA-R1A act: activates the PKA-R1A holoenzyme complex; PKA-R1A dissociation, Cy5-IP20 fluorescence polarization; scaled: DMSO 0%, 113 µM cGMP 100%; activation, % at 11.4 µM; 340,000 compounds, 0.083% hits; AID 504707;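 active means percent activation above the mean of all tested compounds plus 3 SD, cut at about 19% in these data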;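 further: higher means more PKAc released from R1A so a rise in polarization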
# MsrA inh confirm: confirmation of bovine MsrA inhibitors; shares compounds with MsrA inhibitor; 2,300 compounds, 41% hits; purified bovine MsrA, absorbance read-out; inhibition, % at 15.5 µM;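 further: coupled to thioredoxin reductase with NADPH and selenocystamine and DMSO as substrate; 0% = vehicle only and 100% = full effect of reference inhibitor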
# Active calls of the source: *; . = no result given. Unless noted, no stated cut-off is given here; in the data, active means inhibition above about 4.5%; inactive means the rest.
SMILES,MsrA inhibitor,MsrA act,PKA-R2B activ,PKA-R1A act,MsrA inh confirm
COc1ccc(/C=N/N=C2/NC(=O)C(CC(=O)O)S2)cc1OCc1ccc(Cl)cc1Cl (stereo unspecified),2.4,-4.1,-7.5,-1.4,.
Cc1c(Nc2nc3ccccc3n3cnnc23)cccc1[N+](=O)[O-],-0.3,-3.3,-10.2,-9.0,.
CSC1=C(C#N)C(=O)NC(c2ccccc2O)S1 (stereo unspecified),2.4,-7.3,-3.8,-7.7,.
CN(C)c1ccc(/C=N/NC(=O)CCCCCNC(=O)c2ccccc2)cc1,4.8*,-6.7,-1.0,-7.6,2.8
O=C(O)c1ccc(N/N=C2/CCCc3ccccc32)cc1,5.8*,-11.3,6.1,2.6,7.0*
CC(OC(=O)CCC(=O)c1cccs1)C(=O)Nc1ccc(Cl)cn1 (stereo unspecified),0.4,-1.2,0.2,-6.7,.
O=C(O)C(=Cc1ccc([N+](=O)[O-])cc1)c1ccccc1,2.7,.,.,.,.
CC(/C=N/NC(=O)CN1CCN(Cc2ccc(Cl)cc2)CC1)=C\c1ccco1,2.6,-9.4,-9.6,-4.9,.
CCCCCCCCN1C(=O)[C@@H](CC(=O)NCCCOC)C[C@@]2(C(=O)OC)C1=C[C@H](C1CCCC1)O[C@@H]2C,-0.5,.,.,.,.
COC(=O)[C@]12C[C@H](CC(=O)N3CCN(C(=O)C4CC4)CC3)C(=O)N(Cc3ccccc3)C1=C[C@H](C(C)C)O[C@@H]2C1CC1,0.1,.,.,.,.
Cc1cc(C)c(S(=O)(=O)/N=C2\C=C(Nc3ccc(C(=O)O)cc3)C(=O)c3ccccc32)c(C)c1,18.9*,-0.9,-13.3,2.7,20.8*
Cc1ccsc1/C=N\NC(=O)c1cc(C(C)(C)C)[nH]n1,5.3*,-4.6,-1.4,9.6,3.9
CC(CC(=O)N(C)CC(=O)Nc1ccc(N2CCOCC2)cc1)c1ccccc1 (stereo unspecified),0.7,-4.1,-4.3,-4.1,.
COc1ccc(-n2c(=O)[nH]cc(C(=O)Nc3ccc4c(c3)OCCO4)c2=O)cc1,-0.2,-1.3,-1.4,-11.1,.
Cc1ccc(-c2ccc(/C=N/N=C3/NC(=O)C(CC(=O)O)S3)o2)c([N+](=O)[O-])c1 (stereo unspecified),5.9*,-5.5,-10.7,-1.1,6.8*
CCOC(=O)N1CCN(C(=O)c2noc3c2COc2ccccc2-3)CC1,1.3,-3.8,-9.2,-8.5,.
O=C(/C=C/c1cccs1)Nc1scc(-c2ccccc2)c1C(=O)O,11.3*,-9.1,8.4,6.4,5.6*
CN(CC(=O)Nc1ccc(N2CCOCC2)cc1)C(=O)Cc1ccccc1,5.3*,-2.3,5.0,7.4,-0.3
CCOc1cc(/C=N/N=C2/NC(=O)C(CC(=O)O)S2)ccc1OCc1ccccc1Cl (stereo unspecified),6.8*,-4.2,-12.4,-3.0,4.8*
NC(=S)N/N=C/c1ccc(-c2ccccc2)o1,6.7*,-4.6,-4.3,8.2,4.4
Cc1cc(C(=O)N/N=C/c2sccc2C)no1,2.7,-4.5,-4.1,-6.5,.
CN(C)N=Nc1nc2c(c(=O)n(C)c(=O)n2C)n1CC1CO1 (stereo unspecified),7.4*,-5.8,.,.,5.9*
Nc1nc2c(-c3ccc([N+](=O)[O-])cc3)nnn2c2ccccc12,-0.9,.,.,.,.
O=C(COC(=O)c1ccc(O)cc1)NC(=O)NCc1ccccc1,0.3,-3.6,-1.4,4.9,.
CCOC(=O)C1=CN(Cc2cccc(F)c2)S(=O)(=O)NC1CCc1ccccc1 (stereo unspecified),-0.6,1.2,-4.1,-1.1,.
SMILES,MsrA inhibitor,MsrA act,PKA-R2B activ,PKA-R1A act,MsrA inh confirm
C[C@H](CO)N1C[C@H](C)[C@@H](CN(C)C(=O)C2CC2)OCc2cn(nn2)CCCC1=O,-0.2,.,.,.,.
CCOC(=O)C(=O)N(C)c1c(CC)nc2c(OCc3cccc(Cl)c3)cccn12,-0.5,1.8,.,.,.
CC(NC(=O)COC(=O)c1ccc([N+](=O)[O-])s1)c1ccccc1 (stereo unspecified),-0.5,-3.8,-4.7,-9.5,.
CC1CN(c2ncc(/C=N/NC(=O)c3ccccc3O)s2)CC(C)O1 (stereo unspecified),6.4*,-5.3,-4.2,-3.4,5.7*
c1ccc(-c2onc3cc4c(cc23)OCCO4)cc1,5.1*,0.1,-9.5,3.4,2.1
COc1cc(/C=N/Nc2ccnc(=O)[nH]2)ccc1O,6.9*,-4.7,7.9,-7.9,6.3*
CCCCOCC1CN(CCCC)S(=O)(=O)c2c(cccc2N(C)S(=O)(=O)c2ccc(C)cc2)O1 (stereo unspecified),0.6,.,.,.,.
CS(=O)(=O)c1ccc2nc(NC(=O)c3ccccc3)sc2c1,1.0,-0.3,2.0,-4.7,.
CCC(=O)N(C1=C(NC(C)C)C(=O)c2ccccc2C1=O)C(C)C,0.6,-8.5,3.3,0.2,.
C(=N\Nc1ccccn1)/c1cccnc1,5.6*,-1.0,-2.6,4.6,4.1
CC1(C)CC(=O)C=C(Nc2cccc(F)c2)C1,2.6,-4.0,-8.8,-6.5,.
Cc1ccc(Cl)cc1NC1=C/C(=N\S(=O)(=O)c2cccs2)c2ccccc2C1=O,5.6*,1.6,-2.7,2.4,8.2*
CCCCC(=O)N1CCN(c2nc3ccc(OCC)cc3s2)CC1,-0.3,-0.4,-1.2,-1.5,.
CCc1cccc(C)c1Nc1nc2ccccc2n2cnnc12,5.4*,-2.6,-2.1,-0.8,3.6
C(=N\Nc1nc2ccccc2s1)/c1ccco1,6.2*,-15.1,-14.0,-15.8,5.5*
COc1ccc(S(=O)(=O)Oc2cccc(/C=N/N=C3/NC(=O)C(CC(=O)O)S3)c2)cc1 (stereo unspecified),5.2*,-2.5,-7.4,3.0,1.7
O=[N+]([O-])c1cc([N+](=O)[O-])c(N2CCOCC2)cc1NCc1ccccc1,36.1*,-1.7,-12.6,2.0,35.6*
O=C(O)CC1S/C(=N/N=C/c2ccc(-c3ccccc3[N+](=O)[O-])o2)NC1=O (stereo unspecified),4.9*,-4.4,-1.8,9.4,4.3
Cc1ccc(C2=NS(=O)(=O)N(C)C(C(=O)N3CCCCC3)=C2)cc1,5.0*,-3.4,-5.0,-14.4,3.0
CCN(CC)c1ccc(/C=N/NC(=O)c2ccco2)cc1,5.2*,-7.0,-9.5,-1.9,4.5
CCCN1CCCCC(NC(=O)c2cccs2)C1=O (stereo unspecified),-0.4,.,.,.,.
Nc1c([N+](=O)[O-])c(=O)oc2ccccc12,5.9*,-4.5,1.0,-15.3,1.8
CN(C)c1ccc(/C=N/NC(=O)CCc2c[nH]c3ccccc23)cc1,5.5*,-1.9,-3.8,7.5,3.0
O=C(NCc1ccco1)c1cc2cc3ccc(Cl)cc3nc2o1,-0.2,-3.3,7.2,-3.8,.
CN(C)c1ccc(/C=C(\NC(=O)c2ccccc2)C(=O)N/N=C/c2ccc(C(=O)O)cc2)cc1,5.7*,-4.4,6.7,-1.4,5.4*
CCOC(=O)N(C)c1c(CC)nc2c(OCCC3CCCCC3)cccn12,0.6,-0.2,.,.,.

# Bioassay records as filed in PubChem.
